A short description of the assay: NCI Yeast Anticancer Drug Screen. Data for the mlh1 strain (AID 171).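 Also: 0% = growth of vehicle-treated control cultures of the same strain.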 The conditions noted are these: S. cerevisiae mlh1 strain growth inhibition, hits give high values. As for the experimental part:
Growth inhibition of yeast strains with defined genetic alterations is measured as a screen for potential anti-cancer activity. Selected strains with alterations in DNA damage repair or cell cycle control were exposed to compounds and growth inhibition was measured relative to vehicle treated controls. The strain used in this assay is mlh1

This is part of a sample that, as a whole, favours compounds with a hit. Of some 79,000 tested, about 15% had one in any assay. A number with no mark means an inactive call. The source made the active and inactive calls. Rule as the data show it: active = growth inhibition above about 70%; inactive = the rest.

On to `O=C(O)Cc1cc(F)ccc1C(=O)O`, for which the growth inhibition is 5% (at 1.2 µM); 2% (at 3.7 µM); 7% (at 11.0 µM); 15% (at 33.0 µM); 76% (active) (at 100.0 µM).

For the compound `CSc1nc(C)c(CCOC(C)=O)c(N=P(c2ccccc2)(c2ccccc2)c2ccccc2)n1`, the growth inhibition runs as follows: (at 1.2 µM) 12%; (at 3.7 µM) 5%; (at 11.0 µM) -2%; (at 33.0 µM) -2%; (at 100.0 µM) 92% (active).

In the case of `O=C1N=C2SC=C(NC(=S)Nc3ccccc3)N2NC12c1ccccc1-c1ccccc12`, the growth inhibition was 10% (at 1.2 µM); 8% (at 3.7 µM); 20% (at 11.0 µM); 59% (at 33.0 µM); 81% (active) (at 100.0 µM).

Consider `CCCCOP(=O)(CCCP(=O)(OCCCC)OCCCC)OCCCC`, for which the growth inhibition runs as follows: (at 1.2 µM) -5%; (at 3.7 µM) -2%; (at 11.0 µM) 1%; (at 33.0 µM) 8%; (at 100.0 µM) 91% (active).

In the case of `O=C(NO)Nc1cc(Cl)cc(Cl)c1`, the growth inhibition reads like this: (at 1.2 µM) 4%; (at 3.7 µM) 31%; (at 11.0 µM) 99% (active); (at 33.0 µM) 99% (active); (at 100.0 µM) 97% (active).

For the compound `C[C@]12CC[C@H](O)CC1=CC[C@@H]1C2CC[C@]2(C)C(=O)NC(=O)CC12` (stereo not given in full), the growth inhibition was -33% (at 1.2 µM); -3% (at 3.7 µM); 71% (active) (at 11.0 µM); 94% (active) (at 33.0 µM); 96% (active) (at 100.0 µM).

As to `COc1ccc2c(c1)n([O-])c1ccccc1[n+]2=O`, the growth inhibition was 0% (at 1.2 µM); 3% (at 3.7 µM); 12% (at 11.0 µM); 38% (at 33.0 µM); 90% (active) (at 100.0 µM).

Take `C=C(C(=C)n1nnc(C(=O)OC)c1C(=O)OC)n1nnc(C(=O)OC)c1C(=O)OC`: the growth inhibition by setting is: (at 1.2 µM) -1%; (at 3.7 µM) -2%; (at 11.0 µM) 0%; (at 33.0 µM) 0%; (at 100.0 µM) 0%.
